Measured values as given in the supplement of paper PMC12067093, “Discovery and optimisation of a covalent ligand for TRIM25 and its application to targeted protein ubiquitination” (Chemical Science, 2025).
Targets with the largest changes are over-represented here; the source holds about 21,000 in all.

Compound: Cc1cc(ccc1-c1ccccc1)C(=O)N1CCCN(CC1)C(=O)CCl [compound 10]
Test: probe-labelled cysteine peptide fold change vs DMSO (competition) (log2 fold change); higher = less target engagement (more negative = stronger competition)
Details: THP-1, incubation time: 4 h
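Also: competitive profiling in live THP-1 cells: cysteine peptides tagged with an iodoacetamide desthiobiotin (IA-DTB) probe, intensity after compound treatment relative to DMSO-treated cells.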

Target	probe-labelled cysteine peptide fold change (10 µM)	probe-labelled cysteine peptide fold change (50 µM)
RBM25_P49756_132_LQAFGFCEYKEPESTLR (UniProt P49756)	-0.148	-0.0661
RCHY1_Q96PM5_43_LCHDNNEDHQLDR (UniProt Q96PM5)	0.344	2.12
RARS2_Q5T160_479_LHSLEETFGCGYLNDFNTACLQEPQSVSILQHLLR (UniProt Q5T160)	-0.037	0.0628
QSOX1_O00391_110_AWRPALYLAALDCAEETNSAVCR (UniProt O00391)	-0.147	-0.174
PTPRC_P08575_610_SCNLDEQQELVERDDEK (UniProt P08575)	-0.427	-1.12
RAD54L2_Q9Y4B4_1143_MAASGSQGPSCESTSNGR (UniProt Q9Y4B4)	-0.204	-0.485
RASSF5_Q8WWW0_225_NCLGMK (UniProt Q8WWW0)	-0.275	-0.844
PTPN1_P18031_344_EETQEDKDCPIKEEK (UniProt P18031)	-0.593	-1.57
RNF114_Q9Y508_160_NFDQEGLVEHCK (UniProt Q9Y508)	0.0873	0.126
RNF123_Q5XPI4_1277_ACINQHLMNNK (UniProt Q5XPI4)	-0.0494	-0.231
RAB29_O14966_127_CDLSPWAVSR (UniProt O14966)	-0.0495	0.0455
RANBP2_P49792_1243_ICANHYISPDMK (UniProt P49792)	0.0568	0.0875
PRPF4_O43172_441_RCVYTIPAHQNLVTGVK (UniProt O43172)	-0.0522	-0.2
RCSD1_Q6JBY9_181_RSQSDCGELGDFR (UniProt Q6JBY9)	-0.852	-1.19
RFC3_P40938_32_NLVQCGDFPHLLVYGPSGAGKK (UniProt P40938)	-0.11	-0.186
PXN_P49023_387_TWHPEHFVCTHCQEEIGSR (UniProt P49023)	-0.0992	-0.106
RARS_P54136_34_NCGCLGASPNLEQLQEENLK (UniProt P54136)	-0.247	-1.27
PSMC3_P17980_240_ACAAQTK (UniProt P17980)	-0.0208	-0.0025
PRKDC_P78527_2093_DPTVHDDVLELEMDELNRHECMAPLTALVK (UniProt P78527)	-0.156	-0.199
RAB33A_Q14088_135_MWIQECNGHAVPPLVPK (UniProt Q14088)	0.0206	0.0086
RNASEH1_O60930_191_AEIHAACK (UniProt O60930)	-0.0799	-0.155
PRKCD_Q05655_261+264_CEDCGMNVHHK (UniProt Q05655)	-0.702	-1.69
RFC3_P40938_32_NLVQCGDFPHLLVYGPSGAGK (UniProt P40938)	-0.122	0.124
RECQL4_O94761_814_DGQPAHCHLFLQPQGEDLR (UniProt O94761)	-0.0251	-0.0847
RAD50_Q92878_133_CAEIDREMISSLGVSK (UniProt Q92878)	-0.195	-0.429
RHOG_P84095_18_TCLLICYTTNAFPK (UniProt P84095)	-0.108	0.0979
PSMB3_P49720_19_NCVAIAADRR (UniProt P49720)	0.0313	0.234

Target	probe-labelled cysteine peptide fold change (10 µM)	probe-labelled cysteine peptide fold change (50 µM)
RGS10_O43665_66_EFSEENVLFWLACEDFK (UniProt O43665)	0.332	0.101
PXN_P49023_505_ECFTPFVNGSFFEHDGQPYCEVHYHER (UniProt P49023)	0.192	0.386
PRKCQ_Q04759_193_QCNAAIHK (UniProt Q04759)	-0.474	-0.576
PRMT9_Q6P2P2_290_GESANCEK (UniProt Q6P2P2)	-0.112	-0.0837
PRKCSH_P14314_39_GVSLTNHHFYDESKPFTCLDGSATIPFDQVNDDYCDCK (UniProt P14314)	-0.151	-1.07
PRPF19_Q9UMS4_5+16_SLICSISNEVPEHPCVSPVSNHVYER (UniProt Q9UMS4)	0.0585	0.103
RHOC_P08134_20_TCLLIVFSK<|>RHOA_P61586_20_TCLLIVFSK<|>RHOB_P62745_20_TCLLIVFSK (UniProt P62745+P61586+P08134)	-0.323	-0.507
PYCR1_P32322_262_SLLINAVEASCIR (UniProt P32322)	0.0279	0.0718
RLF_Q13129_400_TIACLLPEDLEVRR (UniProt Q13129)	-0.0742	-0.58
PRKDC_P78527_1742_FNNYVDCMK (UniProt P78527)	0.239	-0.0715
RDH13_Q8NBN7_30_DYVTGGACPSK (UniProt Q8NBN7)	-0.162	-0.083
PRKD2_Q9BZL6_169_CDGCGLNYHK (UniProt Q9BZL6)	-0.0725	0.00149
PSMC6_P62333_228_DHQPCIIFMDEIDAIGGR (UniProt P62333)	-0.0612	0.106
PRKCI_P41743_137_LYCANGHTFQAK (UniProt P41743)	-0.00179	0.0748
QDPR_P09417_161_GAVHQLCQSLAGK (UniProt P09417)	0.0328	0.165
PTER_Q96BW5_196_VLQATAHAQAQLGCPVIIHPGR (UniProt Q96BW5)	0.2	0.329
PRKCB_P05771_132+135_CDTCMMNVHKR (UniProt P05771)	-0.193	-0.881
RNF114_Q9Y508_64_KPVCGVCR (UniProt Q9Y508)	0.0642	-0.0371
RET_P07949_987_LMLQCWK (UniProt P07949)	0.0807	0.122
PTPN12_Q05209_164_ISCEDEQAR (UniProt Q05209)	0.159	0.15
PSMB8_P28062_7_ALLDVCGAPR (UniProt P28062)	-0.068	-0.273
PREX1_Q8TCU6_836_LSLCEDSPMVTLTVDNVHLEHGVVYEYVSTAGVR (UniProt Q8TCU6)	-0.0714	0.185
PRKDC_P78527_1507_QCLPSLDLSCK (UniProt P78527)	0.0976	-1.07
RCCD1_A6NED2_139_LPLLPCAR (UniProt A6NED2)	-1.01	-1.9
PSME4_Q14997_637_CCPEESLK (UniProt Q14997)	-0.0784	-0.446
PRKDC_P78527_1335_CTVVVR (UniProt P78527)	0.00715	0.101
PRKDC_P78527_1364_DLCNTHLMR (UniProt P78527)	-0.0526	-0.0393

Target	probe-labelled cysteine peptide fold change (10 µM)	probe-labelled cysteine peptide fold change (50 µM)
R3HCC1_Q9Y3T6_5_ALLCLDGVFLSSAENDFVHR (UniProt Q9Y3T6+R3HCC1)	0.242	0.0812
RGPD3_A6NKT7_537_SWWDAVCTLIHR<|>RGPD8_O14715_537_SWWDAVCTLIHR<|>RGPD1_P0DJD0_528_SWWDAVCTLIHR<|>RGPD2_P0DJD1_536_SWWDAVCTLIHR<|>RANBP2_P49792_536_SWWDAVCTLIHR<|>RGPD4_Q7Z3J3_537_SWWDAVCTLIHR<|>RGPD6_Q99666_537_SWWDAVCTLIHR (UniProt Q7Z3J3+P49792+P0DJD1+Q99666+P0DJD0+O14715+A6NKT7)	-0.451	-0.14
RIF1_Q5UIP0_2450_LSCMANSVIK (UniProt Q5UIP0)	-0.0942	-0.14
RABGAP1L_Q5R372_665_NNFEDLHCK (UniProt Q5R372)	0.206	0.197
RBBP5_Q15291_100_LVSASTDNIVSQWDVLSGDCDQR (UniProt Q15291)	0.121	0.0651
PRPF8_Q6P2Q9_2116_KFICISDLR (UniProt Q6P2Q9)	0.0139	0.129
PUS7_Q96PZ0_319_CLMNFK (UniProt Q96PZ0)	-0.0229	-0.239
RHOT2_Q8IXI1_185_QLRPACAQALTR (UniProt Q8IXI1)	-0.151	0.0492
PRMT5_O14744_622_KVWYEWAVTAPVCSAIHNPTGR (UniProt O14744)	-0.0156	0.0576
PRKDC_P78527_2342_KNILEESLCELVAK (UniProt P78527)	-0.182	-0.0562
PSMD11_O00231_202_TTANAIYCPPK (UniProt O00231)	0.077	0.248
PRKCD_Q05655_127_VLMSVQYFLEDVDCK (UniProt Q05655)	-0.226	-0.31
RMND5A_Q9H871_328+336_CWYHSIFACPILR (UniProt Q9H871)	-0.0698	-0.177
RAI14_Q9P0K7_139_TALHYAAAQGCLQAVQILCEHK (UniProt Q9P0K7)	0.0635	-0.0217
RBM4B_Q9BQ04_107_FEEYGPVIECDIVK<|>RBM4_Q9BWF3_107_FEEYGPVIECDIVK (UniProt Q9BWF3+Q9BQ04)	0.566	0.744
RBM28_Q9NW13_97_NENSECPK (UniProt Q9NW13)	-0.0194	0.16
RGMB_Q6NW40_226_ITIIFKAHHECTDQK (UniProt Q6NW40)	-0.0752	-1.11
RANBP9_Q96S59_707_QPPLALAMGQATQCLGLMAR (UniProt Q96S59)	0.193	0.216
PSME4_Q14997_718_QGYTLSCNLLHHLLR (UniProt Q14997)	0.366	0.173
RNF126_Q9BV68_13+16_YFCHCCSVEIVPR (UniProt Q9BV68)	-0.268	-1.16
PRXL2A_Q9BRX8_88_RPGCFLCR (UniProt Q9BRX8)	-2.04	-2.18
PRPS2_P11908_165_NCIIVSPDAGGAKR (UniProt P11908)	0.121	-0.113
QRSL1_Q9H0R6_278_LCIGIPK (UniProt Q9H0R6)	0.155	0.0481
RAD54L2_Q9Y4B4_618_AFCVCCK (UniProt Q9Y4B4)	-0.173	-0.639
REEP5_Q00765_18_NCMTDLLAK (UniProt Q00765)	-0.872	-1.97
RAB10_P61026_124_CDMDDK (UniProt P61026)	-0.104	0.0844
